Source: PubChem BioAssay (NCATS)
Records with an inconclusive call do not appear. The source made the active and inactive calls. The call rests on the fitted dose curve; in most records, active means well fitted curve in the direction sought with a large enough effect; inconclusive means small, poorly fitted or top-dose-only effect, or another doubt; inactive means no such curve, though single readings can be large; an effect the other way counts as inactive or inconclusive.

assay: Cell Viability - Mesenchymal (AID 546); details: mesenchymal cells viability, qHTS; series mostly up to 91.7 µM; activity change, negative = cytotoxicity: at the top concentration;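 further: cells exposed to compound for 40 hours before reading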
In short: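 In this qHTS cytotoxicity format, glomerulus-derived human mesenchymal kidney cells received compound for 40 hr, then luciferase-based ATP quantitation. Concentration-response data were fitted with the Hill equation.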

Compound | activity change, negative = cytotoxicity
Cc1ccccc1C#N | -10.8% (inactive)
CCC=O | 6.2% (inactive)
Oc1c(Cl)ccc(Cl)c1Cl | -9.28% (inactive)
Cc1ccccc1C=O | 1.83% (inactive)
CN(C)c1cccc(O)c1 | 7.97% (inactive)
Cc1ccc(S(=O)(=O)NC2CCCCC2)cc1 | 8.97% (inactive)
CCOC(=O)OCC | 0.183% (inactive)
CC(C)(O)CCC(C)(C)O | 8.99% (inactive)
O=Cc1ccccc1Cl | 7.66% (inactive)
CCCCCCCCC/C=C/CC1CC(=O)OC1=O (stereo not given) | 3.45% (inactive)
Cc1ccc2cccnc2c1 | 4.62% (inactive)
O=Cc1ccc(CO)o1 | 2.32% (inactive)
CCCC(Cl)CCCC(Cl)CCC(Cl)CCC(Cl)CCC(Cl)CCCC(Cl)CCC (stereo not given) | -5.76% (inactive)
Cc1ccc(C)o1 | 5.88% (inactive)
CCCCN(CCO)CCCC | -7.67% (inactive)
C=C(C)C(=O)OCCCCCC | 0.376% (inactive)
CCOc1cccc(N)c1 | -0.91% (inactive)
COC(=O)CCCC(=O)OC | 7.97% (inactive)
O=C1CCCCC1 | 3.98% (inactive)
NC(=O)NC(N)=O | 12.1% (inactive)

Compound | activity change, negative = cytotoxicity
CCOCCOCC | 5.75% (inactive)
CC(C)N=C=NC(C)C | -6.2% (inactive)
CC(C)=CCl | 10.2% (inactive)
CCC(C)(C)C(=O)O | 0.332% (inactive)
Cc1ccc(C)c(N)c1 | 9.6% (inactive)
CN(C)CCCCl | 0.0112% (inactive)
CCCCOCCOCCOCCCC | 6.99% (inactive)
CC/C=C/C#N | -4.04% (inactive)
Cc1cccc2cccnc12 | 1.99% (inactive)
Cc1ccccc1C(=O)O | -2.69% (inactive)
C/C(C=O)=C/c1ccccc1 | 6.92% (inactive)
O=[N+]([O-])c1c(Cl)cc(Cl)cc1Cl | 0.235% (inactive)
CC(=O)OC(C)=O | 3.05% (inactive)
CNC(=O)c1ccccc1 | -1.89% (inactive)
O=Cc1c(Cl)cccc1Cl | 5.95% (inactive)
c1ccc(Oc2ccccc2)cc1 | 2.41% (inactive)
Clc1cc(Cl)cc(Cl)c1 | -0.791% (inactive)
Cc1ccc(C(C)(C)C)cc1 | 4.22% (inactive)
C=C(C)C(=O)OCC(C)O (stereo not given) | 11.6% (inactive)
O=C(O)c1cc(Cl)cc(Cl)c1 | -7.11% (inactive)

assay: Cellular Toxicity (caspase-3) HepG2 (AID 654); details: HepG2 caspase-3 activation, luminescence; series mostly up to 92.2 µM; caspase-3 activation: at the top concentration;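 further: cells exposed to compound for 16 hours before reading; 0% = DMSO alone and 100% = caspase signal from 100 µM tamoxifen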
In short: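 Concentration-response AC50 values reflect caspase-3/7 induction in HepG2 cells after 16 hours of compound exposure, quantified by luminescence from liberated aminoluciferin and referenced to 100 uM tamoxifen as full stimulation.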

Compound | caspase-3 activation
Cc1ccccc1C#N | 0.919% (inactive)
CCC=O | 0.124% (inactive)
Oc1c(Cl)ccc(Cl)c1Cl | 0.196% (inactive)
Cc1ccccc1C=O | -0.569% (inactive)
CN(C)c1cccc(O)c1 | 0.821% (inactive)
Cc1ccc(S(=O)(=O)NC2CCCCC2)cc1 | -0.299% (inactive)
CCOC(=O)OCC | -0.271% (inactive)
CC(C)(O)CCC(C)(C)O | -0.805% (inactive)
O=Cc1ccccc1Cl | -1% (inactive)
CCCCCCCCC/C=C/CC1CC(=O)OC1=O (stereo not given) | -0.119% (inactive)
Cc1ccc2cccnc2c1 | -0.334% (inactive)
O=Cc1ccc(CO)o1 | -0.758% (inactive)
CCCC(Cl)CCCC(Cl)CCC(Cl)CCC(Cl)CCC(Cl)CCCC(Cl)CCC (stereo not given) | -0.557% (inactive)
Cc1ccc(C)o1 | 0.915% (inactive)
CCCCN(CCO)CCCC | -0.46% (inactive)
C=C(C)C(=O)OCCCCCC | -0.345% (inactive)
CCOc1cccc(N)c1 | 0.267% (inactive)
COC(=O)CCCC(=O)OC | 0.415% (inactive)
O=C1CCCCC1 | 1.2% (inactive)
NC(=O)NC(N)=O | -0.0368% (inactive)

Compound | caspase-3 activation
CCOCCOCC | 2.1% (inactive)
CC(C)N=C=NC(C)C | -0.0173% (inactive)
CC(C)=CCl | -0.879% (inactive)
CCC(C)(C)C(=O)O | -0.559% (inactive)
Cc1ccc(C)c(N)c1 | 1.22% (inactive)
CN(C)CCCCl | -0.158% (inactive)
CCCCOCCOCCOCCCC | 1.71% (inactive)
CC/C=C/C#N | 0.34% (inactive)
Cc1cccc2cccnc12 | 0.174% (inactive)
Cc1ccccc1C(=O)O | -0.792% (inactive)
C/C(C=O)=C/c1ccccc1 | -0.831% (inactive)
O=[N+]([O-])c1c(Cl)cc(Cl)cc1Cl | -0.397% (inactive)
CC(=O)OC(C)=O | -0.94% (inactive)
CNC(=O)c1ccccc1 | -0.74% (inactive)
O=Cc1c(Cl)cccc1Cl | 0.498% (inactive)
c1ccc(Oc2ccccc2)cc1 | 0.225% (inactive)
Clc1cc(Cl)cc(Cl)c1 | 0.928% (inactive)
Cc1ccc(C(C)(C)C)cc1 | 0.582% (inactive)
C=C(C)C(=O)OCC(C)O (stereo not given) | 0.634% (inactive)
O=C(O)c1cc(Cl)cc(Cl)c1 | -0.449% (inactive)

assay: Cellular Toxicity (caspase-3) Jurkat (AID 655); details: Jurkat caspase-3 activation, luminescence; caspase-3 activation: at 92.2 µM (top of the series), DMSO = 0%, tamoxifen = 100%;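 further: cells exposed to compound for 16 h at 37 °C before reading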
In short: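 5000 Jurkat cells/well; compound 16 hr, 37 °C; Caspase-Glo 3/7 added, 20 min RT; luminescence read. Norm: DMSO = 0%, tamoxifen 100 uM = 100%. AC50, Hill model.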

Compound | caspase-3 activation
Cc1ccccc1C#N | 0.133% (inactive)
CCC=O | 3.47% (inactive)
Oc1c(Cl)ccc(Cl)c1Cl | 0.893% (inactive)
Cc1ccccc1C=O | 0.742% (inactive)
CN(C)c1cccc(O)c1 | -0.572% (inactive)
Cc1ccc(S(=O)(=O)NC2CCCCC2)cc1 | 0.692% (inactive)
CCOC(=O)OCC | 0.854% (inactive)
CC(C)(O)CCC(C)(C)O | 0.189% (inactive)
O=Cc1ccccc1Cl | 7.22% (inactive)
CCCCCCCCC/C=C/CC1CC(=O)OC1=O (stereo not given) | 1.29% (inactive)
Cc1ccc2cccnc2c1 | -0.667% (inactive)
O=Cc1ccc(CO)o1 | -0.436% (inactive)
CCCC(Cl)CCCC(Cl)CCC(Cl)CCC(Cl)CCC(Cl)CCCC(Cl)CCC (stereo not given) | -0.794% (inactive)
Cc1ccc(C)o1 | 1.7% (inactive)
CCCCN(CCO)CCCC | -0.474% (inactive)
C=C(C)C(=O)OCCCCCC | 2.29% (inactive)
CCOc1cccc(N)c1 | -1.1% (inactive)
COC(=O)CCCC(=O)OC | 0.321% (inactive)
O=C1CCCCC1 | 1% (inactive)
NC(=O)NC(N)=O | 0.487% (inactive)

Compound | caspase-3 activation
CCOCCOCC | 1.67% (inactive)
CC(C)N=C=NC(C)C | 2.33% (inactive)
CC(C)=CCl | -0.417% (inactive)
CCC(C)(C)C(=O)O | -0.0519% (inactive)
Cc1ccc(C)c(N)c1 | 0.403% (inactive)
CN(C)CCCCl | 1.76% (inactive)
CCCCOCCOCCOCCCC | 0.193% (inactive)
CC/C=C/C#N | -0.0351% (inactive)
Cc1cccc2cccnc12 | -0.137% (inactive)
Cc1ccccc1C(=O)O | -1.34% (inactive)
C/C(C=O)=C/c1ccccc1 | -0.305% (inactive)
O=[N+]([O-])c1c(Cl)cc(Cl)cc1Cl | 0.558% (inactive)
CC(=O)OC(C)=O | -0.999% (inactive)
CNC(=O)c1ccccc1 | 0.307% (inactive)
O=Cc1c(Cl)cccc1Cl | 3.49% (inactive)
c1ccc(Oc2ccccc2)cc1 | 0.819% (inactive)
Clc1cc(Cl)cc(Cl)c1 | 0.897% (inactive)
Cc1ccc(C(C)(C)C)cc1 | 1.39% (inactive)
C=C(C)C(=O)OCC(C)O (stereo not given) | 1.29% (inactive)
O=C(O)c1cc(Cl)cc(Cl)c1 | -1.52% (inactive)
